55 molecules from ChEMBL document CHEMBL4513216, “Probing the Open Global Health Chemical Diversity Library for Multistage-Active Starting Points for Next-Generation Antimalarials” (ACS Infect Dis, 2020) can be followed below.

SMILES strings stand for the structures. Among all 69,000 compounds or so, about 8,600 (12%) showed an effect of 50% or more. This is one part of a sample in which strong results are shown more often than they occur.

The assay concerns Plasmodium berghei. The assay is described as follows: Screen against P. berghei liver stage (PbLuc), transformed with Luciferase, at 10uM. The class given is functional, HepG2. Particulars: tested at 10 uM.
Take `CN(Cc1ccccc1CN1CCCC1)c1ncnc2[nH]ccc12`: the INHIBITION is reported as -42.1%.

Consider `COc1ccc(C(=O)N2CC[C@@H]3[C@H](CC2)N(C)CCS3(=O)=O)cc1`, for which the INHIBITION was -14.3%. The result for `CC(NC(=O)N1CCC(c2ccccc2)CC1)c1nncn1C` (stereo not given) reads 13.3%; that for `CN1CCCC1CNC(=O)CCOc1ccc(Br)cc1` (stereo not given), 22.983%; that for `O=C(C1CCCN(Cc2cccnc2)C1)N1CCc2sccc2C1` (stereo not given), 55.5%.

On to `CCN1C(=O)CCC12CCCN(Cc1nccs1)CC2` (stereo not given), for which the INHIBITION turned out to be 59.7%.

In the case of `N#Cc1ccc(CS(=O)(=O)NC(=O)c2ccc(C#N)cc2)cc1`, the INHIBITION came out at -6.52%.

`Cc1ccc(OCCN(C)C(=O)NC(C)c2nncn2C)cc1` (stereo not given): the INHIBITION is recorded as 21.5%.

Regarding `NC(=O)CN1CCC(NC(=O)COCCOc2ccccc2)CC1`, the INHIBITION is listed as 31.6%.

As to `CCc1nc(C2CCCN2Cc2nccn2Cc2ccccc2)no1` (stereo not given), the INHIBITION is on record as 32%. Then `CC1CCC(C(=O)N2CCC(n3cc(C4(O)CCCC4)nn3)CC2)CC1` (stereo not given), with 47.4%; and `Cn1cccc1C(=O)NC1CCN(c2ccc(OC(F)(F)F)cc2)CC1`, with 64.9%; and `CC(C)=CCN1CCN(CCCc2ccccc2)[C@H]2CS(=O)(=O)C[C@H]21`, with 51.3%. Then `O=C(NCCOc1ccc(Cl)cn1)Nc1cccnc1`, with -24.7%; and `COCCNc1cc(-c2ccccc2C(N)=O)c2cc[nH]c2n1`, with 60.3%.

`O=C(c1cc(F)ccc1Br)N1CCN(C(=O)C2CC2)CC1`: the INHIBITION is 12.9%.

Consider `CNC(=O)NC(=O)CCN1CCN(c2ccc(C(=O)OC)cc2)CC1C` (stereo not given), for which the INHIBITION was determined as 23.7%. The result for `Cc1ccc(C(=O)NCc2ccnc(N3CCN(C)CC3)c2)cn1` reads 38.9%; that for `c1cnc(-c2nn3c(CN4CCOCC4)nnc3s2)cn1`, 4.35%; that for `COCCNC(=O)c1cc(C(C)C)nc(N2CCCC2)n1`, 16.8%. On to `O=C(CCN1CCCCC1c1cc2ccccc2[nH]1)N1CCOCC1` (stereo not given), for which the INHIBITION came out at 55.8%. Then `CCOc1ncnc2c1CCN(C(=O)c1cnccn1)CC2`, with -103%. Then `CSC(C)(C)CNC(=O)NC1CCN(CC(F)F)CC1`, with 33.7%; and `O=S(=O)(c1ccc(F)cc1)N1CCCC1c1cc[nH]n1` (stereo not given), with 33.7%.

In the case of `O=C1CCC2(CCCN(CCn3cc(Cl)cn3)C2)CN1C1CCCC1` (stereo not given), the INHIBITION is 31.5%. In the case of `O=C(NC[C@H]1OC[C@@H]2CCN(Cc3ccco3)C[C@@H]21)c1ccnnc1`, the INHIBITION worked out at 6.72%.

Consider `CCc1nnc(C2Cc3ccccc3CN2Cc2cc(C)no2)o1` (stereo not given), for which the INHIBITION stood at 58.1%. Consider `Cc1nc(NCc2ccc(F)cc2)cc(C2CCCN2)n1` (stereo not given), for which the INHIBITION came out at 41.5%. For `Cc1cnc(C(=O)N2C[C@@H]3CC[C@H]2CN(c2cnccn2)C3)cn1`, the INHIBITION was determined as -55.1%. With `CC1Cc2cc(-c3cncn3CC(=O)NC(C)(C)C)ccc2N1C` (stereo not given), the INHIBITION turned out to be 52%. With `O=C(NCC(O)c1ccc(F)c(F)c1)c1cccnc1O` (stereo not given), the INHIBITION is given as 36.8%. Take `CCOCCOCc1cccc(CNc2cncc(-n3cccn3)n2)c1`: the INHIBITION is recorded as 24.2%. The result for `Cc1cnc(C(=O)N2C[C@@H]3CN(CC4CCCC4)CCO[C@@H]3C2)cn1` reads 13.6%. Then `CNC(=O)c1nc2c(s1)CCN(C(=O)Cc1ccc(OC)cc1)CC2`, with 14.2%; and `CN(C)C(=O)CN1CCC(c2cccc(Cc3ccc(F)cc3)n2)CC1`, with 24.4%.

Regarding `NC(=O)c1ccc(C2CCCN2C(=O)CCn2nnc3ccccc32)s1` (stereo not given), the INHIBITION was 7.6%. Then `O=S(=O)(c1ccc2c(c1)OCCO2)N1CCC(OCc2ccccn2)C1` (stereo not given), with -35.2%; and `CCOc1cccc(NC(=O)c2cnc(C)cn2)n1`, with -24.5%.

`O=C(C1CCOCC1)N1CC[C@H]2[C@H]1CCN2c1nncs1`: the INHIBITION is on record as 40.8%. For the molecule `CN1CCN(c2cc(CNC(=O)c3cccnc3O)ccn2)CC1`, the INHIBITION is 18.36%.

For the molecule `CC(=O)N(C)c1nc(Cn2nnnc2C(C)(C)C)cs1`, the INHIBITION is recorded as 24.2%. The result for `Cc1nccn1CCC1CCCCN1Cc1ccc(N(C)C)nc1` (stereo not given) reads -38.9%; that for `O=S(=O)(c1ccccc1)N1C[C@@H]2COC[C@]2(CN2CCOCC2)C1`, 9.79%. The result for `COCC1CN(Cc2c(C)noc2C)Cc2ccnn2C1` (stereo not given) reads 15.9%; that for `O=C(c1ccnnc1)N1C[C@H](OCC2CCOCC2)[C@H]2OCCC[C@H]21`, 4.68%; that for `Cc1noc(-c2ccc(N3CCC[C@H]3CO)nc2)n1`, 17.6%. `COCCN1CCC(Cc2cncc(-c3ccc(C(=O)O)cc3)n2)CC1`: the INHIBITION is 31.6%.

Consider `CCC(Nc1nc(CCN)nc2ccccc12)c1cccs1` (stereo not given), for which the INHIBITION is 51.1%. Then `Cn1ccc(C(=O)NCc2ccc(CN3CCCCC3)cc2)cc1=O`, with -19.9%; and `Cc1cc(NC(=O)N(Cc2ccc(C#N)cc2)C(C)C)no1`, with 6.33%. Take `Cc1csc(C(Cc2ccsc2)NC(=O)C2CCN(S(C)(=O)=O)CC2)n1` (stereo not given): the INHIBITION was -11.7%. In the case of `Cc1occc1C(=O)N1CCn2c(Cn3cncn3)cnc2C1C` (stereo not given), the INHIBITION is on record as 6.55%. Then `O=C(NC1CC1)c1cc(C(F)(F)F)cc(C(F)(F)F)n1`, with -14.3%; and `Cn1cncc1C(=O)N1C[C@@H]2CCN(c3cnccn3)C[C@@H]2C1`, with 56.6%; and `CCN(CC)Cc1cc(=O)n2c(n1)CN(S(=O)(=O)C1CC1)CCC2`, with -3.26%.
